An excerpt weighted towards active compounds, which were near 28% of everything screened.
CYP2C19 activ – activators of human cytochrome P450 2C19; activation factor at 5 µM; 96,000 tested, under 10 active; P33261; recombinant CYP2C19, luciferin-H EGE luminescence; hits give high values; 0 = fully inhibited enzyme, 1 = untreated enzyme; AID 1025;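 active = activation factor of at least 2 at 5 µM in the primary screen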;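 also: 0 = wells with 2.5 mM tranylcypromine and 1 = vehicle-only wells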
Target sequence (P33261 whole entry, looked up): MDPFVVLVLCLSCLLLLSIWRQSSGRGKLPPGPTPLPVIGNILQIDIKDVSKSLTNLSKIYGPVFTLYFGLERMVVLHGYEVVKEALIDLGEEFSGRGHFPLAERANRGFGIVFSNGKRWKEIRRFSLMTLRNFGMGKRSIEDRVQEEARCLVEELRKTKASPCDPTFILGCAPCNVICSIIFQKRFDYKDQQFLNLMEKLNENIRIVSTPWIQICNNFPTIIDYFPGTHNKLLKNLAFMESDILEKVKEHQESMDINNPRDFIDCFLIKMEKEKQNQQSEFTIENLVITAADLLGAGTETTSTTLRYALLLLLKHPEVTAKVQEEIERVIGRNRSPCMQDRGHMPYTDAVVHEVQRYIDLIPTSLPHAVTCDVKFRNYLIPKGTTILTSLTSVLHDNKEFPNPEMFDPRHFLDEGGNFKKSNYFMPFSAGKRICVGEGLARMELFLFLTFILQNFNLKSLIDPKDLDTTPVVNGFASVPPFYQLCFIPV
CYP2C9 inh – inhibitors of human CYP2C9. CYP2C9 Supersomes, luciferin-H conversion, luminescence. inhibition, % at 5 µM. P11712. actives 20% (n = 96,000);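 active = blocking of liver enzyme CYP2C9 beyond about 50% at 5 µM, limit read from the data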
D1 allo mod – D1 dopamine receptor (human) allosteric modulation; P21728; HEK293 D1, CRE-luciferase, dopamine EC30 potentiation; actives deviate in either direction; B-score at 10 µM; actives 5.9% (n = 58,000); AID 641;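 active = luminescence count or its row- and column-corrected plate score outside the 99.7% band of the plate's sample wells, on either side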
hDAT+cocaine – modulates human dopamine transporter uptake under cocaine; Q01959; LLC-PK1 hDAT cells, [14C]-dopamine uptake with cocaine IC80; actives deviate in either direction; B-score at 10 µM; actives 1.3% (n = 110,000); AID 449768;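 active = Z score or B-score, a plate-position-corrected score, falls beyond the plate's 99.7% confidence bounds, in either direction; inactive = both scores lie inside the 99.7% bounds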;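 also: scored against the spread of the other compound wells on the same plate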
CYP2C9 act – CYP2C9 (human) activation | actives 1.4% (n = 96,000) | AID 1024 | P11712 | activation factor at 5 µM | recombinant CYP2C9, luciferin-H conversion, luminescence; hits give high values; factor 1 = untreated enzyme, 0 = blocked;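 active = activation factor of 2 or more for CYP2C9 at a 5 µM dose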;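 also: 0 = sulfaphenazole-blocked wells and 1 = vehicle-only wells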
CYP2C19 inhib – human CYP2C19 inhibition. actives 21% (n = 96,000). CYP2C19 Supersomes, luciferin-H EGE luminescence, 30 min. inhibition, % at 5 µM. P33261;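 active = CYP2C19 inhibition above a set limit at 5 µM in the primary screen, cut at about 50% in these data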;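 also: plate controls were negative control wells for no effect and 2.5 mM tranylcypromine positive control for full effect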
* = called active by the depositor; . = not tested or not shown.

SMILES	CYP2C19 activ	CYP2C9 inh	D1 allo mod	hDAT+cocaine	CYP2C9 act	CYP2C19 inhib
COc1cc(/C=C\C(=O)OCn2nnc3ccccc3c2=O)cc(OC)c1OC	.	.	.	0.629	.	.
Cc1ccc(CNc2oc(C)nc2C#N)cc1	0.7	3.5	.	2.02	1	32.0
Cc1ccc(C(=O)O/N=C\c2ccc(N3CCCCC3)c([N+](=O)[O-])c2)cc1	0.6	61.1*	.	-0.691	0.4	43.1
Cc1cc(OCC(=O)N(C)C)c2c(-c3ccccc3)cc(=O)oc2c1	0.8	63.6*	1.18	-0.0147	0.4	16.4
CCN(CC)CCNC(=O)CCn1c(=S)[nH]c2cc3c(cc2c1=O)OCO3	1.1	0.1	-0.6	0.0658	1	-12.8
CCC(O)c1cc2c(cc1NC(=O)c1ccc(C)cc1)OCCO2 (configuration not stated)	0.4	76.5*	0.407	0.00623	0.2	63.8*
CC(=O)c1c(N)c(C#N)c(C)n1-c1ccc(Br)cc1	0.1	3.6	.	0.028	1	94.2*
Cc1cc(N2CCN(C3CCCC3)CC2)n2ncc(-c3ccccc3)c2n1	0.3	76.0*	0.054	.	0.2	71.8*
CNC(=O)c1cc(S(=O)(=O)N(C)C)ccc1Cl	1.1	-15.9	-0.334	-0.104	1.2	-14.1
Cc1cccc(CC(Cc2nc3ccccc3[nH]2)c2nc3ccccc3[nH]2)c1 (configuration not stated)	0.1	87.5*	.	1.52	0.1	92.6*
O=C(c1cccn2c(=O)c3ccc(Cl)cc3nc12)N1CCN(Cc2ccc3c(c2)OCO3)CC1	0.8	70.5*	1.25	1.18	0.3	18.9
COc1cc(OC)cc(C(=O)N2CCC(N3CCCCCC3)CC2)c1	.	.	.	0.258	.	.
O=C(NNC(=O)c1ccccc1O)c1ccc(Cl)cc1	1	32.4	.	-0.263	0.7	-2.9
CCO[C@@H]1OC(C(=O)NC2CC2)=C[C@H](c2ccccc2)[C@H]1CCCO	.	.	.	-0.152	.	.
CCN(CC)C(=O)c1c2c(nc3ccccc13)-c1ccccc1CC2	0.8	64.9*	.	-0.126	0.4	24.5
Clc1ccc(SCc2cc(Cl)nc(-c3ccccc3)n2)cc1	.	.	.	0.765	.	.
CC(Cc1cccs1)NC(=O)Nc1ccc(Cl)c(Cl)c1 (configuration not stated)	0.3	69.0*	.	.	0.3	73.0*
O=C(CC1C(=O)NCCN1C(=O)Nc1ccccc1)Nc1ccc2c(c1)OCCO2 (configuration not stated)	0.8	29.8	0.0278	1.52	0.7	16.7
CS(=O)(=O)N(CC(=O)N1CCN(c2ccccc2)CC1)c1cccc(Br)c1	0.4	-179.1	-0.566	-0.555	2.8*	64.1*
CS(=O)(=O)N(CC(=O)NCc1ccco1)c1ccccc1Cl	0.8	22.5	.	-0.0975	0.8	21.1
O=C(C1CC1)N1CCc2cc(Br)cc(S(=O)(=O)NCc3ccc4c(c3)OCO4)c21	0.3	13.8	-0.0987	-0.601	0.9	66.8*
COCC(=O)Nc1ccc(N(C)C)cc1	0.8	-3.0	0.176	-0.87	1	15.2
CCC(c1nc2ccccc2c(=O)n1CCCn1ccnc1)N1C(=O)c2ccccc2C1=O (configuration not stated)	0.1	85.2*	4.74	0.625	0.1	93.1*
CCOC(=O)C1=C(N)Oc2ccc3ccccc3c2C1c1cccnc1 (configuration not stated)	.	.	.	-0.631	.	.
Cc1ccc(S(=O)(=O)Nc2ccc3nc(N)sc3c2)cc1	0	94.9*	.	1.18	0.1	98.6*
SMILES	CYP2C19 activ	CYP2C9 inh	D1 allo mod	hDAT+cocaine	CYP2C9 act	CYP2C19 inhib
COc1ccccc1N1CCN(S(=O)(=O)c2ccc(Cl)s2)CC1	0	96.3*	.	-0.194	0	97.1*
Cn1c(SCC(=O)OCc2ccccc2)nnc1-c1ccco1	0.8	2.8	.	0.848	1	18.3
CC(NC(=O)Nc1ccccc1O)(C(F)(F)F)C(F)(F)F	0.7	-4.3	0.00053	-0.0879	1	27.4
NC(=O)C1CC(O)CN1c1nc(CN2CCOCC2)nc2scc(-c3ccccc3)c12 (configuration not stated)	1	14.9	-0.0434	-0.665	0.9	1.9
CCN(C(=O)CSc1nc(-c2ccccc2)c(-c2ccccc2)[nH]1)C1CCS(=O)(=O)C1 (configuration not stated)	0.9	40.1	.	0.5	0.6	5.5
COc1ccc(C(=O)NCc2ccc(C)cc2)cc1S(=O)(=O)N1CCCc2ccccc21	0.3	74.1*	.	1.11	0.3	67.1*
COc1ccc2oc(=O)c(C(=O)N3c4ccccc4CC3C)cc2c1 (configuration not stated)	0.8	67.8*	.	0.924	0.3	19.5
CCN=C1SC(C(=O)Nc2cccc(C)c2)CC(=O)N1CC (configuration not stated)	0.2	-141.3	.	-0.509	2.4*	80.2*
O=C(NCc1ccco1)c1cnn2c1NC(c1ccc(Br)cc1)CC2C(F)(F)F (configuration not stated)	0.3	87.0*	-0.567	0.813	0.1	66.4*
COC(=O)C1=C(C(=O)OC)[C@@H]2N(C)c3ccccc3[C@@]23C[C@@H](C(=O)OC)N(C(=O)CC(C)C)C3=N1	.	.	.	-0.582	.	.
OC1(c2ccc(OC(F)F)cc2)CSC(=Nc2cccnc2)N1C1CC1 (configuration not stated)	0	41.5	.	-0.877	0.6	100.4*
Cc1ccc(-c2cc(NC(=O)CSc3n[nH]c(N)n3)n(-c3ccccc3)n2)cc1	0.7	27.8	.	-0.138	0.7	27.2
COC(=O)Cn1c(=O)c2c(nc(Br)n2CC(=O)OC)n(C)c1=O	1	-6.1	0.829	-0.135	1.1	0.2
O=C(CSCc1ccc(Cl)cc1)N/N=C/c1ccccc1	0.1	59.6*	.	0.593	0.4	86.0*
Nn1c(SCc2cccc3ccccc23)nnc1-c1ccco1	0.6	-164.5	-0.443	0.778	2.6*	35.6
CCCCN1CC(O)=C(c2nc3ccccc3s2)C1=N	0.5	63.7*	0.983	0.47	0.4	45.2
COc1ccc(N(CC(O)Cn2c3ccccc3c3ccccc32)S(=O)(=O)c2ccccc2)cc1 (configuration not stated)	0.2	69.8*	.	0.0992	0.3	82.6*
CCCOC(=O)Nc1cc(OC)c(Cl)cc1OC	0.1	46.6	0.0327	-1.58	0.5	89.0*
COc1ccc(S(=O)(=O)O/N=C2\CCCc3ccccc32)cc1	0.6	-55.7	.	.	1.6	42.4
CCOc1ccc(NC(=O)CCN2CCCCC2)cc1	1	6.2	0.0542	-0.341	0.9	1.9
CCOC(=O)Nc1ccc2ncn(C)c(=O)c2c1	1	5.9	.	-0.0348	0.9	2.2
O=C(Nc1cccc(C(F)(F)F)c1)N1CCC(c2nc(-c3ccc(F)cc3)no2)CC1	0.6	56.1*	-0.443	-0.513	0.4	41.3
CCOc1ccc(-c2nc3n(c(=O)c2C#N)CCCS3)cc1	0.9	35.5	0.125	-0.191	0.6	12.1
Cc1cc(C)n(C(=O)CCN2C(=O)c3ccccc3C2=O)n1	0.6	-24.4	0.419	0.0359	1.2	41.0
O=C(NCc1ccco1)Nc1ccc(Br)cc1Cl	0.5	52.9*	-0.747	0.239	0.5	47.1
CCOC(=O)/C(=N\Nc1ccccc1)S(=O)(=O)c1ccccc1	0.7	-86.9	.	-2.01	1.9	25.5

Bioassay records: PubChem, several laboratories
